Measured values from PubChem BioAssay AID504333 (National Center for Advancing Translational Sciences (NCATS), 2011).
Where “and” joins values, the source holds several entries; their conditions need not be identical. Equal values may be shown once. Out of some 360,000 compounds screened, about 16,000 (4.4%) were called active. Roughly 9% stayed inconclusive and do not appear here. Calls come from the whole dose curve; as a rule, active = well fitted inhibition curve with a large enough effect; inconclusive = small, poorly fitted or top-dose-only effect; inactive = no such curve, though single readings can be large or run the other way. The entries come from a sample that favours actives as a whole. Some compounds were tested as several samples or in several runs, with calls that do not always agree.

Target: Bromodomain adjacent to zinc finger domain protein 2B (Homo sapiens) (UniProt Q9UIF8)
Test: qHTS Assay for Inhibitors of BAZ2B; note: nearly all actives have a fitted effect of over 60% in size
Conditions: AlphaScreen BAZ2B-H3K14Ac peptide displacement; series mostly up to 114 µM; activity change, negative = inhibition: at the top concentration
Outline: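 AlphaScreen displacement: compounds (up to 110uM) incubated 30 min at room temperature with a preformed 50 nM BAZ2B/50 nM biotinylated H3K14Ac peptide complex in PBS pH 7.4 with Tween-20. Donor and acceptor beads at 10 ug/mL final added, 20 min light-protected before reading.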
% is set by controls: 0 for no effect and ±100 for the full control effect; potency is the fitted concentration of half-maximal effect.

Bromodomain adjacent to zinc finger domain protein 2B (Homo sapiens), sequence (Q9UIF8 whole entry, looked up, the tested form may be a part): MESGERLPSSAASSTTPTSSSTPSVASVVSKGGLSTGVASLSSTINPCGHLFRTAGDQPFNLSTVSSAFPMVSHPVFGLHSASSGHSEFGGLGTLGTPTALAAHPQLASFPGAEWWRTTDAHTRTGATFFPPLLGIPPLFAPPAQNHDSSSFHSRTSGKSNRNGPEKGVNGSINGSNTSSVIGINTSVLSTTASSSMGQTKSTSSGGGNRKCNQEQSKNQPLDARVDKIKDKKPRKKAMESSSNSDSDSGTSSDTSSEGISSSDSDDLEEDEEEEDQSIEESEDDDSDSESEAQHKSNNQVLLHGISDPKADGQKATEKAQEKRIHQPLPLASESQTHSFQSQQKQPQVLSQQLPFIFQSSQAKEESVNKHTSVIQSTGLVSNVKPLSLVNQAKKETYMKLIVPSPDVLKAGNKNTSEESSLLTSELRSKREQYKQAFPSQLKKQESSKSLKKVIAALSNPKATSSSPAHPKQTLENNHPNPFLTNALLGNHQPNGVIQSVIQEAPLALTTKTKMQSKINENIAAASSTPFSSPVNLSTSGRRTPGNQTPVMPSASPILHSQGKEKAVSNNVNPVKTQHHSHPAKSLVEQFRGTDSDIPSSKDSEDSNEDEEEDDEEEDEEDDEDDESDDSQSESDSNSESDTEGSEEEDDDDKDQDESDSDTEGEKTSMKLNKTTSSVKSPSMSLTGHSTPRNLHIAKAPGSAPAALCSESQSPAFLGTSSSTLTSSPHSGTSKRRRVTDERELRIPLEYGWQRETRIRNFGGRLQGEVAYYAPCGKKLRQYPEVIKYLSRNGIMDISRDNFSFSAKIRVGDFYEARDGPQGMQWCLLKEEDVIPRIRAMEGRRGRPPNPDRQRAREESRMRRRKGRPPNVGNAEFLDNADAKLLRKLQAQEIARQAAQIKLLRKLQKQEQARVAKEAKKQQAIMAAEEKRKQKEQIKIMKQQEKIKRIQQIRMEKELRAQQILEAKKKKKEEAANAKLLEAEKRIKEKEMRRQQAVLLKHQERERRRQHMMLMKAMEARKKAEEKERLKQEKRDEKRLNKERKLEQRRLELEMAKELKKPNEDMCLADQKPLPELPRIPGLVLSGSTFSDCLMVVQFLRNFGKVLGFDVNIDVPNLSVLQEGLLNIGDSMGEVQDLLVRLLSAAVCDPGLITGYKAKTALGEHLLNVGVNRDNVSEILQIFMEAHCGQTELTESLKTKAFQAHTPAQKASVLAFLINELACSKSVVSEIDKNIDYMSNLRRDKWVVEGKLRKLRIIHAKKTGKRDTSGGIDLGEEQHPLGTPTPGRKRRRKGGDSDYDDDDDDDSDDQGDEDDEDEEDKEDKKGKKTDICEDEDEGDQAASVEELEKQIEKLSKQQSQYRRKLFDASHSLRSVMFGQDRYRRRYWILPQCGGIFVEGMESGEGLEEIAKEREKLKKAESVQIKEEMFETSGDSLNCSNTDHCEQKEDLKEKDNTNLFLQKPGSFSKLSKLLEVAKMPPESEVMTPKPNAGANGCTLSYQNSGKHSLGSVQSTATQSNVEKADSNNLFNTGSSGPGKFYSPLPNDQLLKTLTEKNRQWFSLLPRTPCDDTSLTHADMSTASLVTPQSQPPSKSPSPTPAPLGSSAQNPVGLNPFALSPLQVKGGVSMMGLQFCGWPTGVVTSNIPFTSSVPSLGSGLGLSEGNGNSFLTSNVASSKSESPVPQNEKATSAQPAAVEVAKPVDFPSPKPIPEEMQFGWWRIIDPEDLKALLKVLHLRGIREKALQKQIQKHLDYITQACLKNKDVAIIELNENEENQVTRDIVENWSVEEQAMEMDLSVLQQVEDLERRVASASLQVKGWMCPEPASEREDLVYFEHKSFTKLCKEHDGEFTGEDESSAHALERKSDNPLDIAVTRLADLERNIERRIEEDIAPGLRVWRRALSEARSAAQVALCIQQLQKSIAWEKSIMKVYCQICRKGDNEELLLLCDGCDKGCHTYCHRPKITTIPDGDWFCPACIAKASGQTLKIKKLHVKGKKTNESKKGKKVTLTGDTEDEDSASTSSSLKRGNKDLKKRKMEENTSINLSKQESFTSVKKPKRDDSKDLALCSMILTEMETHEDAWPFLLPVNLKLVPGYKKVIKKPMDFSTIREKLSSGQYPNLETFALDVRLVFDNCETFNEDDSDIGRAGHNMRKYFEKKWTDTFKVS

Activity change, negative = inhibition, inactive:
O=C(Cn1nc(Cc2cccnc2)c2ccccc2c1=O)N1CCN(c2ccccc2F)CC1 -14%
N#Cc1c(-c2ccc(Cl)cc2)c2c([nH]c1=S)CCCC2 -11.4%
COc1ccccc1-c1noc(CSc2nnc(-c3ccccc3)n2-c2ccc(C)c(C)c2)n1 -23.7%
NC(=O)C1=C[C@H](c2csc3ccccc23)C[C@H](OCc2ccc(CO)cc2)O1 -1.46%
Cc1cc(NC(=O)C2CCC(CNS(=O)(=O)c3ccc(Br)s3)CC2)ccc1Br (stereo unspecified) 0.805%
COc1cccc(CC(=O)Nc2ccc(-c3csc(C)n3)cc2)c1 -13.6%
O=C(CCn1ccc([N+](=O)[O-])n1)Nc1nccs1 -7.33%
Cc1cccc(NC(=O)c2cc3c(C)nn(-c4ccccc4)c3s2)c1 5.11%
Cc1ccc(OCC(=O)NCCCNC(=O)c2cccnc2)cc1C -1.83%
CCOC(=O)c1ccc(NC(=O)c2c(NCc3cccc(OC)c3)sc3c2CCC3)cc1 3.03%
Cc1cccc(OCC(=O)N(Cc2ccc(C(C)C)cc2)Cc2ccco2)c1C 42%
NC(=O)CCN1CCN(S(=O)(=O)/C=C/c2ccccc2)CC1 3.29%
Cc1cccn2c(=O)c3cc(C(=O)NC(C)c4ccccc4)c(=N)n(CCCO)c3nc12 (stereo unspecified) 0.391%
CC(NC(=O)CCc1cn(Cc2ccccc2Cl)c2ccccc12)c1ccccc1 (stereo unspecified) -5.03%
CC1=C(C(=O)OCC(C)C)C(c2ccc(OCc3ccccc3)cc2)N2C(=O)CCSC2=N1 (stereo unspecified) -11.9%
COc1cccc(NC(=O)c2ccc3c(SCC(=O)O)c4c(nc3c2)CCCC4)c1 -23.9%
CCOC(=O)c1ccc(NC(=O)c2nc[nH]c2C(=O)NCc2ccccc2)cc1 3.08%
Cc1nc2ccccn2c(=O)c1NC(=O)c1c(F)cccc1F 0.0769%
Cc1cccc(C2=N/C(=C/c3cccs3)C(=O)O2)c1 -24.5%
Cc1ccc(-c2cn3c(n2)sc2cc(C(=O)NCCCc4ccccc4)ccc23)cc1 -0.904%
CCC1(C)CC(=O)c2c(ccc3oc(C(=O)Nc4ccc(C(C)=O)cc4)c(C)c23)O1 (stereo unspecified) 0.108%
CCOC(=O)N1CCN(CC(=O)Nc2ccc(F)cc2)CC1 1.87%
CCOCCCNCc1cc(Br)ccc1OCC -14.7%
CCN(CC(=O)Nc1cc(Cl)ccc1C)C(=O)CSCc1ccc(C)cc1 7.16%
CCc1ccc(C(=O)NN=C2CCCCCC2)s1 -19.5%
Cc1ccc(NC2=C(c3ccc(C(F)(F)F)cc3)C(=O)c3ccccc32)cc1F -12.8%
CCOCCCNCc1ccc(OCc2ccc(F)cc2)c(OC)c1 -9.74%
COc1cccc(C2C(C(=O)Nc3ccc(C)cc3C)=C(C)Nc3c(C(=O)Nc4ccccc4)cnn32)c1 (stereo unspecified) -0.431% [at 57.1 µM]
Cc1ccc(C)c(CNC(=O)c2cc3ccccn3n2)c1 0.834%
CCCN(CCC)S(=O)(=O)c1ccc(C(=O)Nc2sc3c(c2C(=O)OC)CCN(CC)C3)cc1 5.32%
CCOc1ccc(CNC(=O)C2CCN(c3nnc(-n4cccc4CNc4ccc(C)cc4)s3)CC2)cc1OC 3.71%
O=[N+]([O-])c1cccc(/C=N/Nc2ncc(Br)cn2)c1 10.5%
Cc1nn(-c2ccccn2)c2c1C(c1ccncc1)C1=C(CC(C)(C)CC1=O)N2 (stereo unspecified) -34.3%
O=C(C1CCC1)N1CCN(c2ccccc2)CC1 -6.73%
O=[N+]([O-])c1cc(C(F)(F)F)ccc1NCCc1ccncc1 -9.78%
COc1cccc(OCC(O)CN2CCN(CCO)CC2)c1 (stereo unspecified) 3.99%
CCOC(=O)c1scc(-c2ccccc2)c1S(=O)(=O)Nc1ccccc1F 7.14%
COc1ccc(/C=C/C(=O)OCC(=O)Nc2cccc(Oc3ccccc3)c2)c(OC)c1 0.384%
CCCCCC(=O)Nc1ccc(S(=O)(=O)Nc2ccc(Cl)nn2)cc1 -1.75%
CCOc1ccc(CCNC(=O)c2cc3c(=O)n(C)c4ccccc4c3n2C)cc1 -3.88%
CCOc1ccc(-c2cc3nc(C4CCN(C(=O)OC(C)(C)C)CC4)c(C(=O)Nc4cccc(CC)c4)cn3n2)cc1 0.892%
Cc1ccsc1CN(C(=O)c1oc2ccc(Br)cc2c1C)C1CCS(=O)(=O)C1 (stereo unspecified) -15.3%
Cc1ccc(C)c(S(=O)(=O)c2nnn3c2nc(N2CCOCC2)c2sccc23)c1 -3.84%
Cc1ccc(-c2ccnc3[nH]n(-c4ccccc4)c(=O)c23)cc1 -32.1%
N#Cc1ccc(CSc2nnc3ccccn23)cc1 -0.806%
O=C(CC(c1cccs1)N1Cc2ccccc2C1=O)Nc1ccc(F)c(F)c1 (stereo unspecified) 5.65%
O=C(COc1ccc(Cl)cc1)Nc1ccccc1OCc1cc(=O)n2ccccc2n1 3.37%
O=C(Nc1nnc(C2CC(=O)N(c3ccc(Cl)cc3)C2)s1)c1ccco1 (stereo unspecified) -5.6%
CCN(CC)CCNc1ncnc2c1cnn2-c1cc(Cl)ccc1C 0.0312%
O=C(CN1CCN(c2ccc(F)cc2)CC1)Nc1ccccc1 6.8%
Cc1oc2ccc(O)c(CN3CCC(C)CC3)c2c1C(=O)Nc1ccccc1 -11.6%
COc1ccccc1N1CCN(Cc2cc(OC)c3c(c2)OCO3)CC1 -11%
Cc1c(NS(=O)(=O)c2ccc(NC3CCCC3)c([N+](=O)[O-])c2)c(=O)n(-c2ccccc2)n1C -27.8%
COc1ccc2c(c1OC)C(=O)c1ccccc1C2=O -5.29%
Cc1ccc2cccc(NC(=O)c3ccc(OC(C)C)cc3)c2n1 -7.03%
Cc1ccc(CSCC(=O)N(C)CC(=O)Nc2ccc(C)cc2)cc1 1.11%
COc1cc(C)cc(CN2CCC(Cc3ccccc3)CC2)c1O -25.9%
O=C(Cc1ccccc1)n1nc(-c2ccccc2)nc1NCc1ccco1 11.8%
O=C(NCc1cccc(CNC(=O)Nc2cccc(O)c2)c1)Nc1cccc(O)c1 -18.9%
CN(C)c1ccnc2sc3c(=O)n(Cc4ccccc4)cnc3c12 7.26%
O=C(CS(=O)(=O)c1cccc2nsnc12)N1CCN(c2cccc(Cl)c2)CC1 -28.5%
O=C(C1CC1)N1CCN=C1SCc1ccc(Cl)cc1 7.34%
CCN(c1ncnc2c1cnn2-c1ccc(C)cc1)C1CCCCC1 8.19%
COc1cc(C(=O)N[C@@H](C)C(=O)NCc2ccco2)cc(OC)c1OC -6.9%
CC1CCCN(CC(O)COCc2ccccc2)C1 (stereo unspecified) -6.53%
O=C(Cc1ccc(Cl)cc1)NCC(c1cccs1)S(=O)(=O)c1ccc(Cl)cc1 (stereo unspecified) 9.96%
CCN1C(=O)c2ccccc2S(=O)c2ccc(C(=O)NCc3ccc(F)cc3)cc21 (stereo unspecified) -14.5%
CCOc1ccc(C(=O)Nc2nccs2)cc1[N+](=O)[O-] 6.29%
COc1ccc(Cl)cc1NC(=O)CN(C)CC(=O)Nc1ccc2c(c1)OCO2 -7.5%
Cc1nnc(SCC(=O)Nn2cnnc2)s1 -2.33%
CCc1ccc(NC(=O)c2cc3c(=O)n(Cc4cccnc4)ccc3nc2C)cc1 -12.7%
CCOC(=O)c1cc(-c2ccc(OC)c(S(=O)(=O)Nc3ccc(OC)cc3OC)c2)on1 -17.2%
CC(C)(C)NC(=O)C(=O)NN=C1CCCCCCC1 -23.6%
Cc1c(-c2nsc(NC(=O)c3cccc(Cl)c3)n2)nnn1-c1ccccc1C(F)(F)F -1.61%
Cc1ccc(C2CCN(C(=O)c3cnn(-c4ccccc4Cl)c3C3CCN(C(=O)OC(C)(C)C)CC3)C2)cc1 (stereo unspecified) -17.9% [at 57.1 µM]
COC(=O)c1cc(S(=O)(=O)N2CCN(c3cc(Cl)ccc3C)CC2)c[nH]1 -34.9%
COc1ccc(NC(=S)NCCN2CCC(C)CC2)cc1 4.01%
CSc1nn(Cc2cccc(C)c2)c(N)c1S(=O)(=O)c1ccccc1 22.9%
Cc1cc(NC(=O)CSc2nc3cc(Cl)ccc3c(=O)n2Cc2ccco2)no1 -20.2%
CCOc1ccc(N(Cc2ccccc2)C(=O)c2nc(S(C)(=O)=O)ncc2Cl)cc1 -21.6%

Potency, inactive and 50.1 µM (active):
CC(C)c1ccc2c(c1)c(SC(C)(C)C)c(CC(C)(C)C(=O)O)n2Cc1ccc(Cl)cc1

Potency, active:
Oc1ccc(Br)cc1/C=N/Nc1ccccn1 31.6 µM
O=c1ccc2c(-c3ccccc3S(=O)(=O)O)c3ccc(O)c(O)c3oc-2c1O 1 µM
Oc1ccc(N=Nc2nccs2)c(O)c1 25.1 µM
Nc1ccc2nc3c(=O)[nH]c(=S)[nH]c3nc2c1 31.6 µM
N#C/C(=C\c1ccc(O)c(O)c1)C(=O)NCc1ccccc1 12.6 µM
CCN1/C(=C\c2ccc3ccccc3[n+]2CC)Sc2cc(C)ccc21 50.1 µM
Cc1cc(C=O)c(C)n1-c1ccc(NC2CCCCC2)c([N+](=O)[O-])c1 10 µM
COC(=O)C1=C(C)N(C(C)c2ccccc2)C(=O)/C1=C\c1ccco1 (stereo unspecified) 20 µM
Cc1c(Br)c([N+](=O)[O-])nn1C(C)C(=O)Nc1nccs1 (stereo unspecified) 79.4 µM
COc1ccc(-c2oc3ncn(Cc4ccco4)c(=N)c3c2-c2ccc(OC)cc2)cc1 28.2 µM
CC(C)c1ccc(S(=O)(=O)Nc2ccc(O)c(Sc3nc4ccccc4s3)c2)cc1 25.1 µM
COc1ccc(/C=C2\SC(=S)N(CCC(=O)Nc3cccc(C(=O)O)c3)C2=O)cc1OC 50.1 µM
CN(C)CCOc1cccc(Br)c1 44.7 µM
C/C(=N\NC(N)=S)c1ccncc1 50.1 µM
CSc1ccc(/C=N/N2CCN(Cc3ccccc3Cl)CC2)cc1 25.1 µM
